40 sequences from the supplement of paper PMC10338343 can be followed below.

± gives the standard deviation. A value given as a limit tells only on which side of the number the result lay.

In the assay the test system is MILI (PIWIL2) piRISC loaded with piRNA #1 (26 nt). In words: pre-steady-state target cleavage rate (min^-1); guide: piRNA #1 5'p-UGAGGUAGUAGGUUGUAUAGUAUCCA; MIWI and MILI are mouse PIWI proteins and EfPiwi is from a freshwater sponge; tags in brackets are library labels; higher = faster piRNA-guided slicing of the target. The note with it: auxiliary factor: 500 nM mouse GTSF1. Put shortly:
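Sequencing of uncleaved targets, normalised to depth and to weakly complementary targets, was the readout of this Cleave-'n-Seq assay. A transcribed, DNA-blocked target RNA library (0.1 nM) was mixed with 1 nM active affinity-purified piRISC carrying one synthetic guide, with or without 500 nM GTSF1 partner protein, in HEPES–potassium acetate buffer at 33 °C for 0–8 or 0–960 min. Three trials were pooled, k3 was capped at 0.0001 min^-1, and a burst-and-steady-state fit gave the pre-steady-state cleavage rate.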
For GGAGACCUAUGAAUACAACCUACUACCGUCA, the “pre-steady-state target cleavage rate” value amounted to 0.00898 ± 0.0024.
With GGAGACCUAACAAUACAACCUAGUACCUCA the figure was 0.00888 ± 0.0052; with GGAGACCUAUGUAUACAAGGUACUACCUCA, 0.0261 ± 0.0047; with GGAGAGGAUACAUAACAACCUACUACCUCA, 0.123 ± 0.011.
With GGAGACCUUAGUAUACAACCAACUACCUCA the figure was 0.00446 ± 0.0029; with GGAGACGAUACUAUACAACCAACAACCUCA, 0.00726 ± 0.0036; with GGAGACCUUACUAUACAACCAACUACGUCA, 0.00333 ± 0.0023.
The same measure for GGAGACCUAUGUAUAAAACCUACUACCUCA: 0.0488 ± 0.0094; for GGAGACCUUUCUAUACAACCUACUACGUCA: 0.0394 ± 0.0068; for GGAGACCUAUGUAUACAACCUACUGACCUCA: 0.0132 ± 0.0038.
Take GGAGACCUAACUAUAUCAACCUACUACCUCA: the “pre-steady-state target cleavage rate” value was 0.00944 ± 0.004.
With GGAGACCUAUCUAUAUAACCUACUACCUCA the figure was 0.0723 ± 0.0089; with GGAGACCUAUGAAUAGAAGCUACUACCUCA, 0.0046 ± 0.0022; with GGAGACCUAUGUAUACAUCCUACUAGCUCA, 0.0312 ± 0.0078.
With GGAGACCUAUGAUAUGAACUACUACCUCA the figure was 0.00657 ± 0.0021; with GGAGACCUUACUAUACAACCUAGAUCCUCA, 0.00967 ± 0.0031; with GGAGAGGAUACUAUACAACGAACUACCUCA, 0.0031 ± 0.0019.
With GGAGACCUAUGUAUACAACCUACUACGUCA the figure was 0.0197 ± 0.0037; with GGAGACCAUAGUAUACUACCUACUACCUCA, 0.131 ± 0.013; with GGAGACCAUACUAUACAUGCUACUACCUCA, 0.0704 ± 0.01.
GGAGACCUAACUAUACAUCCUACUACGUCA: the “pre-steady-state target cleavage rate” value is 0.173 ± 0.052.
The same measure for GGAGACCUUACAAUACAACCUACUUCCUCA: 0.0632 ± 0.014.
With GGAGACCUAUGAUUACAUCCUACUACCUGA, the “pre-steady-state target cleavage rate” value was determined as 0.0052 ± 0.0025.
The same measure for GGAGUGGAUACUAAACAACCUACUAGCUCA: 0.0437 ± 0.0085.
With GGAGACCUAUGAUAACAAGCUACUACCUGA the figure was 0.00722 ± 0.0035; with GGAGACGAUAGUAUUCAACCUACUACCUCA, 0.156 ± 0.012; with GGAGACCUAUGAUAUGUUCCUACGUACCUCA, < 0.0001.
The same measure for GGAGACCUAUGAUAACAACCUCCUACCUCA: 0.00522 ± 0.0021; for GGAGACCUUACUAUACAAGCUACUACGUCA: 0.203 ± 0.029; for GGAGACCUAUGAUAACAACCUACUACCUGCA: 0.00443 ± 0.0033.
Take GGAGACCUUACUAUACUACCUACAACCUCA: the “pre-steady-state target cleavage rate” value amounted to 0.13 ± 0.011.
With GGAGACCUAUGUAUACAAUCUACUACCUCA, the “pre-steady-state target cleavage rate” value was found to be 0.0642 ± 0.011.
The same measure for GGAGACCUAUCUAUAGAAGCUACUACCUCA: 0.143 ± 0.019; for GGAGACCUUACUAUACAACCUACGUACCUCA: 0.0918 ± 0.0092.
In the case of GGAGACCUUACUAUACAUCCAACUACCUCA, the “pre-steady-state target cleavage rate” value came out at 0.0082 ± 0.003.
The same measure for GGAGACCUAACUAUACAUCCUACUACCACA: 0.251 ± 0.046; for GGAGACCUAUCUAUACUUCCUACUACCUCA: 0.054 ± 0.013.
With GGAGACCUAUGAAUACAAGCUAGUACCUCA the figure was 0.0081 ± 0.0031; with GGAGUGGAUAGAUUACAACCUACUACCUCA, 0.0915 ± 0.01; with GGAGACCUAUGAAUACAACCUACUACCUUCA, 0.00676 ± 0.0021.
